GLP1R cytotox = cytotoxicity in counter-screen for GLP-1R inverse agonists. Potency, µM (series often up to 38.3 µM), for the others: at the top dose activity change, negative = inhibition, hits mostly inhibitors. AID 624418. HEK293 cAMP-luciferase reporter cells, luminescence, 24 h. actives 0.13% (n = 410,000);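 also: loss of luciferase light is scored as toxicity; % is scaled to controls: 0 for no effect and ±100 for the full control effect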
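A 23 nL compound transfer followed 12 hours of cell culture at 37 deg C; exposure then lasted 24 hr. Luciferase assay detection reagent was dispensed and plates read for luminescence after a 12 min room-temperature wait.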
GLP-1R agonist = agonists of human GLP-1 receptor | actives 0.007% (n = 380,000) | Potency, µM (series often up to 45.6 µM), for the others: top-dose activation, most hits filed as activators | P43220 | AID 624172 | HEK293 GLP-1R CRE-luciferase, luminescence, 4-6 h; cells express a hypersensitive GLP-1R form; also: % of control where 0% means no effect
Target sequence (P43220 whole entry, looked up): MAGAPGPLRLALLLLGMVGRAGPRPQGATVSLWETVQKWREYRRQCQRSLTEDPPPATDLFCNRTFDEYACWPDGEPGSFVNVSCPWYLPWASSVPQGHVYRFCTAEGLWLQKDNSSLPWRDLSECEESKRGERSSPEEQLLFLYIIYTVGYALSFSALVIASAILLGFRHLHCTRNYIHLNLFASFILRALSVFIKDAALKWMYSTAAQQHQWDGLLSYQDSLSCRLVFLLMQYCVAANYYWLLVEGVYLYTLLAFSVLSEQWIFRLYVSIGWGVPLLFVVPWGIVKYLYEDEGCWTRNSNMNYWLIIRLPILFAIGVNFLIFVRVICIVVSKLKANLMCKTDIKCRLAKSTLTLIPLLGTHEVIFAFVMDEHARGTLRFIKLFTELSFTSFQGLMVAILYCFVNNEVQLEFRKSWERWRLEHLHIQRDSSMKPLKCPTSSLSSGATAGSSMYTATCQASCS
GLP1R inv ag = inverse agonists of human GLP-1 receptor; Potency, µM (top dose mostly 38.3 µM), for the others: top-dose activity change, negative = inhibition, actives largely listed as inhibitors; HEK293 GLP-1R CRE-luciferase, luminescence, 24 h; GLP-1R form is constitutively active; actives 1.6% (n = 410,000); AID 624417; also: % is scaled to controls: 0 for no effect and ±100 for the full control effect; nearly all actives have a fitted effect of over 55% in size
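HEK293 cells stably co-expressing constitutively active GLP-1R and a cAMP-responsive luciferase reporter were seeded in DMEM with 10% Nu serum, given compounds after 12 h, and incubated 24 h at 37 deg C. Luminescence was then read.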
The depositor's hits bear a star; ? = inconclusive; · = no result given; [ ] = another dose, or the depositor's remark. Sampled rows, rich in hits. Any-hit rate of the full collection: about 1.7%. Calls follow the shape of the dose curve; as a rule, active = well fitted curve in the direction sought with a large enough effect; inconclusive = small, poorly fitted or top-dose-only effect, or another doubt; inactive = no such curve, though single readings can be large; an effect the other way counts as inactive or inconclusive. Potency is read from the fitted curve at half-maximal effect.

SMILES | GLP1R cytotox | GLP-1R agonist | GLP1R inv ag
COc1ccnc(CSC(N)=Nc2ccccc2C(F)(F)F)c1 | -1% | 1% | -2%
O=C(Nc1c(-c2ccccc2)nc2ccccn12)c1ccc(Br)cc1 | -25% | 0% | 11µM*
COC(=O)[C@@]12C[C@@H](CC(=O)NCC34CC5CC(CC(C5)C3)C4)C(=O)N(Cc3ccco3)C1=CCC(C)(C)C2 | -8% | · | 10µM*
CC(=O)Nc1ccc(CNc2nc(NC(C)C)nc3cc(-c4ccccc4)sc23)cc1 | ? | -13% | 11µM*
O=S(=O)(c1ccccc1)N1CCC(O)(CSc2ccccc2)CC1 | 6% | 14% | 10µM*
COc1ccc([C@H]2C(C#N)=C([S-])N[C@](C)(O)[C@@H]2[n+]2ccccc2)cc1 | -14% | 11% | -5%
CCc1ccc(-c2cc(C)no2)cc1S(=O)(=O)N1CCN(c2ccccc2OC)CC1 | -2% | -1% | 4.5µM*
CN(C)CC/C=C1/c2cc(F)ccc2Sc2ccc(Cl)cc21 | ? | 6% | 10µM*
O=C(c1cc(-c2ccccc2)nc2ccccc12)N1N=C(C(F)F)CC1(O)C(F)F (stereo not drawn) | -16% | -1% | -12%
CC(C)/C=C1\CC/C(=C\c2ccc(N(C)C)cc2)C1=O | 18% | 9% | 12%
O=C(CSc1cccc2cccnc12)N1CCCC1 | 0.71µM* | -44% | 0.5µM*
CCCN(Cc1nc(-c2ccc(Cl)cc2)no1)CC1CCCO1 (stereo not drawn) | 15% | 3% | ?
S=C(NNc1ccc2ccccc2c1)NC1CCCCC1 | ? | 0% | 10µM*
COc1cc(CNC[C@H]2O[C@@H](n3cnc(C(N)=O)n3)[C@H](O)[C@@H]2O)ccc1OCc1cccc(Cl)c1 | 10% | 3% | 14%
CCN(c1ccccc1)S(=O)(=O)c1ccc(C(=O)N2CCN(c3ccccc3)CC2)cc1 | 11% | -2% | ?
COC(=O)C1=C(C)NC(C)=C(C(=O)OCCN2CCN(C(c3ccccc3)c3ccccc3)CC2)C1c1cccc([N+](=O)[O-])c1 (stereo not drawn) | · | -2% | ·
CC(C)Cc1ccc(C(C)C(=O)Nc2cccnc2)cc1 (stereo not drawn) | -18% | -7% | 7.9µM*
COc1cc(/C=C2\CCC/C(=C\c3ccc(O)c(OC)c3)C2=O)ccc1O | 8.9µM* | -4% | ?
COc1ccc(S(=O)(=O)N2CCC3(CC2)CC(=O)c2ccccc2O3)cc1C | 14% | -5% | 3%
C=CCNc1ncnc2c1ncn2[C@H]1CN(CCOC)C[C@@H](CO)O1 | 0% | 0% | 14%
CCOC(=O)c1c(NC(=O)COc2ccc(OC)cc2)sc(C(=O)N(CC)CC)c1C | -17% | · | 7.9µM*
O=C1C(=Nc2cccc(Cl)c2)CC(c2ccc(Cl)cc2)N1c1cccc(Cl)c1 (stereo not drawn) | 7% | -2% | -3%
CCOc1ccc(NC(=O)COC(=O)CC2CC3CCC2C3)cc1 (stereo not drawn) | -1% | -3% | 16%
CN(Cc1ccccc1)C(=O)C(=O)c1c[nH]c2ccccc12 | 0% | -1% | ?
CC(C)(C)NC[C@H](O)COc1cccc2c1CCC(=O)N2 | · | 0%[19.8 µM] | ·
SMILES | GLP1R cytotox | GLP-1R agonist | GLP1R inv ag
CCOc1ccc(-c2cc(C(=O)N3CCN(c4ccc(C)cc4)C(C)C3)c3ccccc3n2)cc1 (stereo not drawn) | 3% | · | -21%
Cc1ccc([C@H]2C[C@@H](n3cc(-c4ccc(F)cc4)nn3)[C@H](O)CN2C(=O)C2CCCCC2)cc1 | -16% | 2% | ?
COCCCNCCCCSc1ccc(Cl)cc1 | -4% | 20% | 11µM*
COc1cc(NC(=S)N2CCN(C/C=C/c3ccccc3)CC2)cc(OC)c1 | 7% | 0% | ?
COc1ccc(Cl)cc1NC(=O)Cn1nc(C(F)(F)F)c2c1CCC2 | 3% | -8% | ?
CC(C)CN(CC(C)C)S(=O)(=O)c1ccc(C(=O)Nc2sc3c(c2C(N)=O)CCN(C(C)C)C3)cc1 | 275% | 10% | -12%
O=C(Nc1ncccn1)C12CC3CC(CC(C3)C1)C2 | 13% | 6% | 3%
CCN(CC)P(=O)(Nc1cccc(C(F)(F)F)c1)c1ccc(N(C)C)cc1NC(=O)c1ccco1 (stereo not drawn) | -8% | -5% | 2.5µM*
CCOC(=O)CC1(NC(=O)c2cc(COc3ccc(F)c(F)c3)on2)CCCCC1 | 6% | 17% | 10µM*
CCOc1ccc(-c2nn(-c3ccccc3)cc2C2NC(=O)NC(C)=C2C(=O)OC(C)C)cc1C (stereo not drawn) | -16% | 7% | ?
CCc1cccc(NC(=O)C2CCC(CNS(=O)(=O)c3ccc(Br)s3)CC2)c1 (stereo not drawn) | -15% | · | ?
O=C(CN1CCN(S(=O)(=O)c2ccccc2)CC1)Nc1cccc(C(F)(F)F)c1 | -26% | 3% | 4.5µM*
CCOc1ccc(C(C(=O)NC2CCCC2)N(CCCO)C(=O)c2ccc(-c3ccccc3)[nH]2)cc1 (stereo not drawn) | 5% | -6% | 13µM*
C=CCC[C@H](Cc1ccc(F)cc1)C(=O)OC[C@@H](NC(=O)[C@@H](CC=C)CC(=O)N[C@@H](CO)Cc1ccccc1)C(C)(C)C | ? | -4% | ?
N/C(=N\OC(=O)/C=C/c1ccccc1)c1ccccc1 | -1% | -4% | -2%
CCCOc1cccc(C2c3c(oc4ccccc4c3=O)C(=O)N2c2nncs2)c1 (stereo not drawn) | 1% | · | 6%
COC(=O)c1ccc(NC(=O)[C@H](C)NC(N)=O)cc1 | 4% | 0% | 1%
CN(c1ccccc1)S(=O)(=O)c1ccc(NC(=O)c2ccccc2)cc1 | 0% | 1% | 10µM*
CCN(CC)[C@@H](C)CN1c2ccccc2Sc2ccccc21 | · | -3%[19.8 µM] | ·
CC(=O)O[C@]1(C(=O)CO)[C@@H](C)C[C@H]2[C@@H]3CCC4=CC(=O)C=C[C@]4(C)[C@@]3(F)[C@@H](O)C[C@]21C | · | 5% | ·
CCC(C)NCCCOc1ccc(Cl)cc1C(C)(C)C (stereo not drawn) | 63% | -13% | -10%
CCc1ccc(NC(=O)c2c(Cl)nc(C)c(Cl)c2C)cc1 | -5% | 8% | 4µM*
Cc1cc(NC(=O)CC(CN(C)S(=O)(=O)c2ccccc2)c2ccccc2)no1 (stereo not drawn) | -5% | -7% | 10µM*
Cc1ccc(CNC(=O)c2ccc3c(c2)nc(C)n3-c2cc(C)cc(C)c2)cc1 | -5% | · | ?
O=C(c1cnc(N2CCN(c3ccccn3)CC2)c2ccccc12)N1CCN(c2cccc(Cl)c2)CC1 | -19% | 2% | 2.2µM*
SMILES | GLP1R cytotox | GLP-1R agonist | GLP1R inv ag
CCN(CCCNC(=O)CCc1nc(-c2ccc(C)cc2)no1)c1cccc(C)c1 | 5% | 4% | 10µM*
NCC(O)COCCC12CC3CC(CC(C3)C1)C2 (stereo not drawn) | -3% | -4% | ?
CCOc1ccc(CCNC(=O)Cn2ncn3c(cc4sc(C)cc43)c2=O)cc1OCC | -5% | · | -8%
O=C(O)c1ccc(-n2nc(-c3ccccc3O)nc2-c2ccccc2O)cc1 | · | -3% | ·
Cc1cnc(C(=O)N2CCc3c([nH]c4ccccc34)C2c2ccc(F)cc2)cn1 (stereo not drawn) | 2% | 4% | ?
COCCN(C(=O)c1ccccc1F)c1nc(-c2ccc(OC)cc2)cs1 | 15% | 19% | 10µM*
O=[N+]([O-])c1ccc(N=Nc2ccc(O)c3ccccc23)cc1 | ? | 0% | ?
COc1ccccc1N1CCN(c2nc3ccc(C)cc3nc2-n2nc(C)cc2C)CC1 | 9% | · | ?
C=CCNC(=O)N1CCc2[nH]c3ccc(F)cc3c2C1 | 2% | 6% | -2%
COc1cccc(Nc2nc3ccc(C(=O)c4ccccc4)cc3n3c(C)nnc23)c1 | -2% | · | 4%
